The list is not random: actives were taken first. Their share in the collection is about 10%.
JMJD2A Tudor inh – qHTS Assay for Inhibitors of JMJD2A-Tudor Domain. Potency, µM (series often up to 114 µM), for the others: top-dose activity change, negative = inhibition, hits mostly inhibitors. 4.4% of 390,000 active. AID 504339, 2011. AlphaScreen JMJD2A-Tudor / H3K4me3 peptide binding. Lysine-specific demethylase 4A (Homo sapiens), O75164; also: potency is read from the fitted curve at half-maximal effect; % is scaled to controls: 0 for no effect and ±100 for the full control effect; nearly all actives have a fitted effect of over 50% in size
Six1-Eya2 inh – qHTS Assay for Inhibitors of the Six1/Eya2 Interaction | activity change, % (test concentration not listed) | 0.56% of 360,000 active | AID 651725, 2012 | AlphaScreen GST-Six1/His-Eya2 binding, biochemical; hits give low values; in the data active = activity change below about -65%; inconclusive = mostly about -30% to -63%; also: % is scaled to controls: 0 for no effect and ±100 for the full control effect
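AlphaScreen luminescence read after one hour at 37 °C in darkness. Pin-transferred compounds met GST-Six1 and His-Eya2 protein (5X stock 250 nM/500 nM) plus glutathione donor and Ni-chelate acceptor beads (5X, 50 ug/mL).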
CtBP-E1A blk – qHTS Assay for Inhibitors of the CtBP/E1A Interaction | AlphaScreen GST-E1A/His-CtBP binding, 1536-well; hits give low values | activity change, % (no concentration beside the values) | 0.49% of 340,000 active | AID 651724, 2012; in the data active = activity change below about -65%; inconclusive = mostly about -30% to -63%; also: % is scaled to controls: 0 for no effect and ±100 for the full control effect
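Homogeneous bead-based format: GST-tagged E1A captured on glutathione donor beads, His-tagged CtBP on nickel acceptor beads; compounds precede bead addition by 2 h at 37 °C.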
HP1b chromo inh – HTS for Inhibitors of HP1-beta Chromodomain Interactions with Methylated Histone Tails. Potency, µM (highest dose often 114 µM), for the others: at the top dose activity change, negative = inhibition, usual class: inhibitors. 0.56% of 390,000 active. AlphaScreen HP1-beta / biotin-H3K9me3 peptide binding. Chromobox protein homolog 1 (Homo sapiens), P83916; also: potency is read from the fitted curve at half-maximal effect; nearly all actives have a fitted effect of over 70% in size
Target sequence (P83916 whole entry, looked up): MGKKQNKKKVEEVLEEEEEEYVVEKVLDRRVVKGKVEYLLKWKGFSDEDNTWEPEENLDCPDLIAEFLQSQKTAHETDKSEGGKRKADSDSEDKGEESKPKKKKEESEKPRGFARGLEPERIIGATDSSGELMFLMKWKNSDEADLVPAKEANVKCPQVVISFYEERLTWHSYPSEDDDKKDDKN
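AlphaScreen: HP1-beta (50 nM) preformed 30 min with biotin-H3(1-18)K9me3 peptide (50 nM) in PBS pH 7.4, 0.01% Tween-20. Compound added for 30 min at RT, then streptavidin donor/nickel chelate acceptor beads (10 ug/mL) for 30 min.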
BAZ2B block – qHTS Assay for Inhibitors of BAZ2B; Bromodomain adjacent to zinc finger domain protein 2B (Homo sapiens), Q9UIF8; AlphaScreen BAZ2B-H3K14Ac peptide displacement; Potency, µM (highest dose often 114 µM), for the others: at the top dose activity change, negative = inhibition, hits mostly inhibitors; 4.4% of 360,000 active; AID 504333, 2011; also: potency is read from the fitted curve at half-maximal effect; % is scaled to controls: 0 for no effect and ±100 for the full control effect; nearly all actives have a fitted effect of over 60% in size
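AlphaScreen luminescence quantifies BAZ2B engagement of H3K14Ac peptide; the protein and biotinylated peptide are both at 50 nM final, buffer PBS pH 7.4 with 0.01% Tween-20, all steps at room temperature.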
G9a block – qHTS Assay for Inhibitors of Histone Lysine Methyltransferase G9a; AID 504332, 2011; G9a H3K9 monomethylation, AlphaScreen, 2 h; Potency, µM (highest dose often 102 µM), for the others: at the top dose activity, negative = inhibition, most hits filed as inhibitors; Histone-lysine N-methyltransferase EHMT2 (Homo sapiens), Q96KQ7; 8.8% of 350,000 active; also: potency is read from the fitted curve at half-maximal effect; % is scaled to controls: 0 for no effect and ±100 for the full control effect; nearly all actives have a fitted effect of over 75% in size
Target sequence (Q96KQ7 913-1193 limits assumed): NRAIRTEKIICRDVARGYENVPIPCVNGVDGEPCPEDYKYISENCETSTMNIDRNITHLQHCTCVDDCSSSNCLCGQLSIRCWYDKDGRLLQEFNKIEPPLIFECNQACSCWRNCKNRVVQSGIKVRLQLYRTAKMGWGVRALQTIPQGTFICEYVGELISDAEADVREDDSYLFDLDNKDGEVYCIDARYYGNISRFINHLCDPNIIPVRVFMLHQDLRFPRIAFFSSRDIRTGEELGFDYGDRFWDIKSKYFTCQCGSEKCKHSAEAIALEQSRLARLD
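Step 1: enzyme (final 20 nM) with compound, 15 min RT. Step 2: substrate peptide 500 nM and SAM 20 uM, 2 h RT. Step 3: anti-H3K9me1 antibody and AlphaScreen beads, 10 min, then plate read.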
An asterisk follows results filed as active; ? = inconclusive; . = not tested or not shown; [ ] = dose if it differs, or a comment. Unless noted, calls follow the shape of the dose curve; as a rule, active = well fitted inhibition curve with a large enough effect; inconclusive = small, poorly fitted or top-dose-only effect; inactive = no such curve, though single readings can be large or run the other way.

SMILES	JMJD2A Tudor inh	Six1-Eya2 inh	CtBP-E1A blk	HP1b chromo inh	BAZ2B block	G9a block
COc1ccc(NC(=O)CN2C(=O)C(C)(C)c3ccccc32)cc1Cl	-10%	.	.	32%[57 µM]	3%	-1%[59 µM]
Cc1cc(C)c2c(c1)/C(=N/Nc1ccc(S(N)(=O)=O)cc1[N+](=O)[O-])CCC2	-15%	-4	.	14%[57 µM]	-32%	40µM*
C#CCOCCOCCOCCNc1nc(N2CCN(C(=O)C([C@@H](C)O)n3cc([C@@H](N)CCCCN)nn3)CC2)nc(N2CCN(C(=O)[C@H](CCC(=O)O)n3cc([C@@H](N)[C@H](C)CC)nn3)CC2)n1 (some centres not stated)	89µM*	-12	-15	18%	.	.
CC(C)(C)c1ccc(C2CC2C(=O)N/N=C\c2ccc[nH]2)cc1 (configuration not stated)	56µM*	-29	-23	?	?	40µM*
CN(c1ccc([N+](=O)[O-])cc1C(N)=O)C1CCCCC1	-13%	-2	6	20%	79µM*	-34%
Cc1c(C(=O)NCc2cccc(Cl)c2)sc2nc3n(c(=O)c12)CCCC3	79µM*	.	.	61%	18µM*	16µM*
CCOC(=O)N1CCN(c2cc3[nH]c(=S)[nH]c3cc2F)CC1	45µM*	-2	4	-29%	4%	2.2µM*
C[C@@H](C(=O)NCc1ccccc1)[C@H]1C[C@]1(C)[C@H](NC(=O)OCc1ccccc1)c1ccccc1	-15%	12	-16	41%	1%	?
S=c1[nH]nc(Nc2cccc(Cl)c2)s1	-15%	-3	.	28%	-31%	1.4µM*
O=[N+]([O-])c1cccnc1Oc1ccc(F)cc1	-14%	12	-27	-26%	-25%	-27%
Cn1c(CN2CCCC2)nc2cc(NC(=O)c3cccs3)ccc21	-36%	-2	-2	20%	?	14µM*
S=c1[nH]nc(-c2cccnc2)n1/N=C/C=C/c1ccco1	20µM*	-4	3	35%	45µM*	.
Cc1ccc(N2CC(NC(=O)c3ccc(Br)o3)CC2=O)cc1C (configuration not stated)	-8%	.	.	10%	-7%	6%[59 µM]
CCOc1ccc(-n2c(=O)c3c4c(sc3n(Cc3cccc(C)c3)c2=O)CCCC4)cc1	8%	.	.	42%	0%	1%[59 µM]
COc1ccc(S(=O)(=O)N(C)C)cc1NC(=O)[C@H](Cc1ccccc1)N1C(=O)c2ccccc2C1=O	-7%	-8	-2	37%	3%	50µM*
COc1ccc(NC(=O)Cn2cc(C(=O)c3ccc(C)c(C)c3)c(=O)c3cc(OC)ccc32)cc1	-10%	.	.	23%	-6%	-33%[59 µM]
Cc1nc2nc(NC(=O)c3ccc(F)cc3)[nH]n2c(=O)c1Cc1ccccc1	-32%	.	.	21%	-9%	-42%[59 µM]
COC(=O)C1=C(C)N(CCC2=CCCCC2)C(=O)C1	50µM*	-2	1	-5%	8%	-2%[12.7 µM]
N=C1/C(=C/c2cccn2-c2ccc([N+](=O)[O-])cc2)C(=O)N=C2SC=CN12	-18%	-10	0	70%	-31%	-1%
COc1ccc(Nc2nc3ccccc3nc2NS(=O)(=O)c2ccc(Cl)cc2)cc1OC	-26%	.	.	-4%	?	-5%[59 µM]
CC(C)(C)c1ccc(Cc2n[nH]c(=S)[nH]c2=O)cc1	-8%	-3	-7	36%	2%	23%[2.33 µM]
C/C(=N/NC(=O)c1ccccn1)c1ccc(O)cc1	?	-11	0	59%	50µM*	.
Cc1nonc1NC(=O)CSc1ccc(-c2ccccc2)nn1	-5%	-3	1	35%	-2%	9%
CCOc1ccc(-c2cc3c(=O)n(CC(=O)NCc4ccc(F)cc4)ccn3n2)cc1	-25%	.	.	27%	-9%	3%[12.7 µM]
O=C(NNc1ccccc1[N+](=O)[O-])Nc1cccc(Cl)c1	?	-15	.	-20%[57 µM]	89µM*	-143%[59 µM]
SMILES	JMJD2A Tudor inh	Six1-Eya2 inh	CtBP-E1A blk	HP1b chromo inh	BAZ2B block	G9a block
CCn1c(-c2ccc(Cl)cc2)n[nH]c1=S	5µM*	1	9	-3%	3%	1.3µM*
O=C(Nc1nnc(-c2ccccn2)o1)c1ccc(Br)cc1	?	?	?	38%	?	21%
CCCc1nn2c(=O)cc(COC(=O)c3cccc(NC(=O)c4cccs4)c3)nc2s1	-22%	.	.	-3%	-23%	6%[59 µM]
O=C(NNC(=S)Nc1ccc(Br)cc1)c1ccccc1	-24%	-4	3	17%	-17%	-25%
CC1(C)CC(=O)c2sc(NS(=O)(=O)Cc3ccccc3)nc2C1	-28%	4	2	-13%	4%	11µM*
O=S(=O)(c1ccc(-c2n[nH]c(=S)o2)cc1)N1CCCC1	-11%	-2	-2	3%	-15%	35µM*
O=C(CN1C(=O)NC2(CCCC2)C1=O)Nc1cc(Cl)ccc1N1CCOCC1	-8%	2	4	14%	9%	-40%
Cc1nnc(N/N=C/c2ccccc2F)n1N	-3%	-7	-22	38%	-15%	11%
CCOP(=O)(OCC)C(Nc1cccc([N+](=O)[O-])c1)c1ccc(N(C)C)cc1 (configuration not stated)	50µM*	-7	.	?	40µM*	?
O=C(NCCCn1ccnc1)/C(=C\c1cccs1)NC(=O)c1ccccc1	-18%	9	17	15%	-3%	-4%
Cn1nc(C(=O)Nc2cccc(S(=O)(=O)N3CCCCC3)c2)c2ccccc2c1=O	-17%	-23	-19	11%	-23%	40µM*
Cc1nc2ccccn2c1C(=O)NNC(=S)Nc1ccccc1	-12%	-10	-6	36%	-17%	-130%[59 µM]
CC(=O)c1nc(N2C(=O)CC(Cc3ccc(C)cc3)C2=O)sc1C (configuration not stated)	-24%	-4	1	37%	?	1.4µM*
CNC(=O)c1nnsc1S(=O)c1ccc(Cl)cc1 (configuration not stated)	-32%	-1	-3	-6%	-2%	35µM*
COc1ccc(NC(=O)c2csnn2)cc1Cl	-19%	.	.	-18%	-32%	?
CN1CCc2nc3sc(C(=O)Nc4ccccc4C(F)(F)F)c(N)c3cc2C1	?	.	.	14%	?	13µM*
O=C(COc1cccc2ccccc12)Nc1ccc(Cl)cc1C(=O)O	-27%	-9	3	10%	-18%	79µM*
CCOC(=O)Cc1ccc(NC(=O)Nc2cccc(OCc3cc(=O)n4cc(C)ccc4n3)c2)cc1	2%	.	.	26%[57 µM]	9%	13%[59 µM]
COc1cc(/C=N/NC(=O)NC2CCCCC2)ccc1O	-14%	-19	-16	27%	-12%	-27%
